Screening data deposited in PubChem by several laboratories.
Only some compounds are listed: those with a hit (about 2.9% of all), similar ones and a draw of the others.
CRFBP-R2 agonist – CRF-BP/CRF-R2 complex agonism; HEK293 CRF-R2/CRF-BP, calcium dye fluorescence (FLIPR); percent of saturating CRF peptide response; activation, % at 13.2 µM; 350,000 compounds, 0.46% hits;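 active = activation of at least 50%, plus an integration ratio under a set limit after plate pattern correction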
MEKK2 WT-MEK5 – raises or lowers MEK5 binding to wildtype human MEKK2 PB1 domain; Q9Y2U5; bead flow cytometry, Alexa488-MEK5 binding to MEKK2 WT; actives lie on both sides; binding response (% of control), % at 10 µM; 290,000 compounds, 1.1% hits; AID 1531; in the data active = binding response below about 67% or above about 130%
MEKK3 PB1 HTS – modulators (inhibitors or enhancers) of MEK5 binding to human MEKK3 PB1 domain | 290,000 compounds, 1.4% hits | AID 1529 | bead-based flow cytometry, Alexa488-MEK5 binding to MEKK3; actives lie on both sides; 0 = blocked by unlabeled MEK5, 100 = vehicle | binding response (% of control), % at 10 µM;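 active = binding response more than 3 SD above or below the average of its plate-row segment, actives on both sides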;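 also: Alexa488 bead fluorescence after subtracting the streptavidin-only scavenger bead signal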
CRFR2-BP antag – blocks CRF-induced signaling of the CRF-BP/CRF-R2 complex; HEK293 CRF-R2/CRF-BP, CRF-induced calcium fluorescence; inhibition, % at 11.8 µM; 350,000 compounds, 0.59% hits;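 active = inhibition of the ligand-induced calcium signal above about 50% at the single tested concentration, limit read from the data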
ABCB6 inh 2 – inhibitors of human ABC transporter ABCB6 | Q9NP58 | K562-ABCB6 porphyrin accumulation, flow cytometry, 1 h; hits give low values | fluorescence ratio to DMSO, % at 10 µM | 360,000 compounds, 0.19% hits;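 active = fluorescence ratio to DMSO below 75%, the collection mean minus 3 SD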;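 also: signal is porphyrin accumulated inside mitochondria; lower ratio means ABCB6 inhibition with less porphyrin fluorescence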
Target sequence (Q9NP58 whole entry, looked up): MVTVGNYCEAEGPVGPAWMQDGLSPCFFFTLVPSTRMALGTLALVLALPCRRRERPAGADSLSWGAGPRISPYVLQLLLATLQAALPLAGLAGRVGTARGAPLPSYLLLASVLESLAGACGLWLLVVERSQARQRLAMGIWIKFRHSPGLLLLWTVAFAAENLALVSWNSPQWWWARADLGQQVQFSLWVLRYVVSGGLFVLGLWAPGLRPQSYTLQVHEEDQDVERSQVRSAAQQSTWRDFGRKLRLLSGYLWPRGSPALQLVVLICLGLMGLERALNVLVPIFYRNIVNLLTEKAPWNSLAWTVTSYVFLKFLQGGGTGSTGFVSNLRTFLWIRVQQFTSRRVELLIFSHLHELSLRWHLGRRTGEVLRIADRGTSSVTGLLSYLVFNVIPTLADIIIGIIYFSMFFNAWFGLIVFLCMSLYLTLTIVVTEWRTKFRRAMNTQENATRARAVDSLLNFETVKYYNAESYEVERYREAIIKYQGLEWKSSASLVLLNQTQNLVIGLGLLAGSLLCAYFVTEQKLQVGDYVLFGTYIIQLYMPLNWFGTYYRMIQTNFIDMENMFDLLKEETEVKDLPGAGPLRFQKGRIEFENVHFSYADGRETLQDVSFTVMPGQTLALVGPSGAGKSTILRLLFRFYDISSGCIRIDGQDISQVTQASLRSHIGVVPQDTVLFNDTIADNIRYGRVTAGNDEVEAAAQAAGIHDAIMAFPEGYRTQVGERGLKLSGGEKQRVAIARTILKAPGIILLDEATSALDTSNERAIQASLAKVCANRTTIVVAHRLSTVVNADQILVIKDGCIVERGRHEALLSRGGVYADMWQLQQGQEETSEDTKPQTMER
MEKK2 mut-MEK5 – signal of MEK5 binding to mutant human MEKK2 PB1 domain; bead flow cytometry, Alexa488-MEK5 binding to MEKK2 mutant; percent response, % at 10 µM; 290,000 compounds, 0.35% hits; AID 1530; in the data active = percent response above about 24%, passing the limit was not always enough
Large screens that a line does not name were inactive; [ ] = dose if it differs, or a comment.

COC(=O)C1=C(C)N(c2ccc(OC)cc2)C(C)=C(C(=O)OC)C1c1ccccc1	CRFR2-BP antag 52
CCCCOC(=O)Oc1ccc2c(=O)c(Oc3cc(C)cc(C)c3)coc2c1	none
NS(=O)(=O)c1ccc(CCNC(=S)NC2CCCC2)cc1	MEKK2 WT-MEK5 -10
Cc1ccc(C(=O)N/C(=C\c2ccc(-c3ccc([N+](=O)[O-])cc3)o2)C(=O)NC2CCS(=O)(=O)C2)cc1 (stereo not drawn)	CRFBP-R2 agonist 95, MEKK2 WT-MEK5 4.0
Cn1c(=O)c(C(=O)COc2ccc(C#N)cc2)c(N)n(Cc2ccccc2)c1=O	CRFBP-R2 agonist 55
CCOCCCNS(=O)(=O)c1ccc(NC(=O)C2CC(=O)N(c3ccc(C)cc3)C2)cc1 (stereo not drawn)	none
CC[C@]12c3[nH]c4ccc(OC)cc4c3CCN1C(=O)C(CC(=O)NCCCOC)C[C@@H]2C(=O)N1CCN(C(=O)c2ccco2)CC1 (stereo partly drawn)	CRFR2-BP antag 53 (no result: MEKK2 WT-MEK5, MEKK3 PB1 HTS, MEKK2 mut-MEK5)
Cc1cccnc1NC(=O)C(C)Oc1ccccc1 (stereo not drawn)	CRFR2-BP antag 80 (no result: ABCB6 inh 2)
O=C(Nc1ccc(Oc2ccccc2)cc1)C1CCCN(c2ncccn2)C1 (stereo not drawn)	CRFBP-R2 agonist 58 (no result: MEKK2 WT-MEK5, MEKK3 PB1 HTS, MEKK2 mut-MEK5)
CCC(=O)OCC(=O)c1c(N)n(Cc2ccccc2)c(=O)n(C)c1=O	none
CCN(CC(=O)NCCCn1ccnc1)S(=O)(=O)c1ccc(C)cc1	none
O=c1cc(-c2ccccc2)oc2cc(O)ccc12	none (no result: MEKK2 WT-MEK5, MEKK3 PB1 HTS, MEKK2 mut-MEK5)
Cc1ccc(-n2cc(CN3CCNC(=O)CC3)c(-c3cccc(C)c3)n2)cc1	none
O=C(CCl)Nc1cccc(Oc2cnccn2)c1	ABCB6 inh 2 7.0
Cn1cc(CN2CCC(C(=O)Nc3cccc(-c4cccc(F)c4)c3)CC2)cn1	MEKK2 WT-MEK5 146
Cc1ccsc1/C=N/NC(=O)C1CC(=O)N(c2ccc(F)cc2)C1 (stereo not drawn)	none
Cn1c(=O)n(C)c2cc(S(=O)(=O)NCCO)ccc21	none
Cc1ccc(-c2n[nH]c(=S)n2/N=C/c2cccn2C)cc1	CRFR2-BP antag 52 (no result: MEKK2 WT-MEK5, MEKK3 PB1 HTS, MEKK2 mut-MEK5)
Cc1cc(=O)[nH]c2nnc(-c3ccc(Br)cc3)n12	none
FC(F)(F)c1nnc2sc(-c3cccs3)nn12	CRFR2-BP antag 52
O=C1Nc2ccc(Br)cc2C1(O)c1ccccc1 (stereo not drawn)	none
CCOC(=O)c1oc2c(CN3CCN(C)CC3)c(O)c(CC)cc2c(=O)c1-c1nc2ccccc2s1	none (no result: MEKK2 WT-MEK5, MEKK3 PB1 HTS, MEKK2 mut-MEK5)
COc1ccccc1N1CCN(C(=O)c2c(-c3c(F)cccc3Cl)noc2C)CC1	none
CC(CCc1ccc(O)cc1)NC(c1ccccc1)c1ccc(Cl)cc1 (stereo not drawn)	none
COc1ccc(N(CC(=O)Nc2ccccc2C(=O)N2CCCC2)S(C)(=O)=O)cc1	none
O=C(O)CCC(=O)Nc1ccc(Br)c(Cl)c1	CRFR2-BP antag 67
O=C(Nc1cccc(S(=O)(=O)N2CCOCC2)c1)C1CCCN(C(=O)c2ccc(Cl)cc2)C1 (stereo not drawn)	none
CCOc1ccc(C2/C(=C(\O)c3ccc4c(c3)OCCO4)C(=O)C(=O)N2CCCN2CCOCC2)cc1 (stereo not drawn)	CRFR2-BP antag 55
CCCCc1cc(O)c(CCCC)c(O)c1	CRFBP-R2 agonist 100
Cc1ccc(SCc2noc(-c3c(C)noc3C)n2)cc1	CRFR2-BP antag 52
O=c1c2ccc(Cl)cc2nc(-c2cccc(C(F)(F)F)c2)n1O	CRFBP-R2 agonist 69
Cc1cc(Cl)c2oc(C(=O)N(C)CC3CCOCC3)c(C)c2c1	MEKK2 WT-MEK5 43[inhibitor], MEKK3 PB1 HTS 31[inhibitor]
O=C(COc1ccc(Cl)cc1Cl)Nc1ccccc1F	CRFR2-BP antag 125 (no result: MEKK2 WT-MEK5, MEKK3 PB1 HTS, MEKK2 mut-MEK5)
COc1ccc(Cl)cc1NC(=O)C[n+]1cccc(C)c1	none
COc1ccc(NS(=O)(=O)c2ccc(O)c(NC(=O)c3cc4c(C)nn(-c5ccc(F)cc5)c4s3)c2)cc1	CRFBP-R2 agonist 93
CC(C)(C)c1nnc(SCC(=O)c2ccccc2)n(N)c1=O	none
C[C@@H]1CN([C@@H](C)CO)C(=O)CCCn2nncc2CO[C@H]1CN(C)S(=O)(=O)c1cn(C)cn1	none (no result: MEKK2 WT-MEK5, MEKK3 PB1 HTS, MEKK2 mut-MEK5)
CC1=C(C(=O)O)N2C(=O)C(NC(=O)c3nn(C)cc3[N+](=O)[O-])C2SC1 (stereo not drawn)	MEKK2 WT-MEK5 inconclusive, MEKK3 PB1 HTS inconclusive, MEKK2 mut-MEK5 139
N#C/C(=C/c1ccc(-c2ccccc2)o1)c1nc(-c2cccs2)cs1	CRFBP-R2 agonist 159, MEKK2 mut-MEK5 117 (no result: MEKK2 WT-MEK5)
Cc1c(Cl)cccc1N(CC(=O)NC(C)c1ccccc1)S(C)(=O)=O (stereo not drawn)	none
CSCCC(NC(=O)c1ccco1)C(=O)OC(C)C(=O)NC(=O)NC1CCCCC1 (stereo not drawn)	CRFBP-R2 agonist 183
C/C=C(/C)C(=O)OC1CC(C)(C)C[C@H]2C3=CC[C@@H]4[C@@]5(C)CCC(O[C@@H]6O[C@@H](C(=O)O)[C@@H](O)C(O[C@@H]7OC[C@H](O)[C@@H](O)[C@@H]7O[C@@H]7OC(CO)C(O)[C@@H](O)[C@@H]7O)C6O[C@@H]6OC(CO)C(O)C(O)C6O)[C@@](C)(CO)[C@@H]5CC[C@]4(C)[C@]3(C)CC(O)[C@@]12CO (stereo partly drawn)	CRFBP-R2 agonist 112 (no result: MEKK2 WT-MEK5, MEKK3 PB1 HTS, MEKK2 mut-MEK5)
CCCNC(=O)c1ccc(CN2CCc3ccccc3C2)cc1	CRFR2-BP antag 85
N#C/C(=C/c1ccc(-c2ccc(S(N)(=O)=O)cc2)o1)C(=O)Nc1ccccc1	none
CCS(=O)(=O)Nc1cccc(C2=NN(S(=O)(=O)c3ccc(F)cc3)C(c3cccs3)C2)c1 (stereo not drawn)	none
CCOc1ccccc1C(=O)NCC(=O)NCCCSc1ccccc1	none
Cc1ccc(-c2c(C(=O)N/N=C/c3cccc(Cl)c3)nnn2-c2nonc2N)cc1	MEKK2 WT-MEK5 135
Cc1ccc(C(=O)N2CCN(C(=O)CN3CCOCC3)C2)cc1	CRFR2-BP antag 78
NC(=S)N/N=C/c1ccc(-c2ccc(SC(F)F)cc2)o1	CRFR2-BP antag 58
CCCNc1nc(Cl)nc(Nc2ccc(Cl)cc2)n1	none
Cc1ccccc1CN(C)C(=O)COC(=O)c1ccc2[nH]c(C)c(C)c2c1	CRFR2-BP antag 64 (no result: MEKK2 WT-MEK5, MEKK3 PB1 HTS, MEKK2 mut-MEK5)
CCCCCCc1cc2cc(/C(N)=N/NC(=O)c3ccncc3)c(=O)oc2cc1O	CRFBP-R2 agonist 102 (no result: MEKK2 WT-MEK5, MEKK3 PB1 HTS, MEKK2 mut-MEK5)
